Assay [1] in a line: Nuclear factor erythroid 2-related factor 2/antioxidant responsive element (Nrf2/ARE) small molecule agonists: qHTS cell viability counter screen in human keratinocytes (AID 1919968; active means well fitted curve in the direction sought with a large enough effect in the repeat runs; an effect the other way counts as inactive or inconclusive; further: nearly all actives have a fitted effect of over 55% in size; further: potency means the concentration at half of the fitted maximal effect). The procedure, abridged: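 CellTiter-Fluor fluorescence, read 1 h after reagent, gave viability in the same wells as the ARE-luciferase assay. KeratinoSens cells (1,500/well) had 23 h compound exposure at 37 C/5% CO2 following 5 h plating.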
A general note: Quantitative high-throughput screening tests each substance at several concentrations.

Assay [2] can be described thus: Nuclear factor erythroid 2-related factor 2/antioxidant responsive element (Nrf2/ARE) small molecule agonists: luciferase reporter gene qHTS assay in human keratinocytes (AID 1919969). Further: nearly all actives have a fitted effect of over 35% in size. Further: potency means the concentration at half of the fitted maximal effect.
Assay [3] concerns the target Gonadotropin-releasing hormone receptor (Homo sapiens) (UniProt P30968). The assay can be described thus: Human gonadotropin-releasing hormone receptor (GnRHR) small molecule agonists, calcium flux assay in GnRHR-HEK293 cells (AID 1920063). Further: nearly all actives have a fitted effect of over 35% in size. The procedure, abridged: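 Agonist mode: compounds at 15 concentrations, in triplicate, went onto calcium dye-loaded GnRHR-HEK293 cells. Intracellular calcium was then followed as 480/540 nm fluorescence at 1 s intervals over 3 min.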
(In general: Calcium flux is commonly read through the fluorescence of an indicator in the cells.)

The target of assay [4] is KiSS-1 receptor (Homo sapiens) (UniProt Q969F8). As to the kind of experiment: Human kisspeptin (KISS1R) small molecule agonists, calcium flux assay in KISS1R-HEK293 cells (AID 1920064; active means well fitted curve in the direction sought with a large enough effect in the repeat runs; an effect the other way counts as inactive or inconclusive). A digest of the protocol: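 Agonist mode: intracellular calcium rise tracked at 1 s intervals over 3 min (480/540 nm) immediately after compound addition to dye-loaded KISS1R-HEK293 stable cells. Each compound tested at 15 concentrations in triplicate.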

The nature of assay [5]: G protein-coupled receptor (GPCR) small molecule agonists, calcium flux assay: HEK293 wild type cell line counter screen (AID 1920065). A digest of the protocol: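 Calcium flux counter screen: compound added in agonist mode at 15 concentrations in triplicate to dye-loaded parental HEK293 cells. Fluorescence (480/540) read kinetically for 3 min; ATP served as positive control.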

Assay [6] can be described thus: p53 small molecule agonists, cell-based qHTS assay with human liver microsomes (AID 1963577).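 Further: p53 response element beta-lactamase reporter cells with liver microsomes plus NADPH.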 The procedure, abridged: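 Metabolically competent format: test substances, human liver microsomes and NADPH (both 0.5 mg/mL final) incubated with p53RE-bla cells 16 h at 37 C. Beta-lactamase reporter signal then quantified by fluorescence.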
A short description of assay [7]: p53 small molecule agonists, cell-based qHTS assay with rat liver microsomes (AID 1963578). The procedure, abridged: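 Each plate received p53RE-bla cells, then compound, then rat liver microsomes and NADPH (both 0.5 mg/mL final). Plates were held 16 h at 37 C, and beta-lactamase activity was detected with LiveBLAzer over 2 h.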
A short description of assay [8]: p53 small molecule agonists, cell-based qHTS assay with human liver microsomes: qHTS cell viability counter screen (AID 1963579). Further: nearly all actives have a fitted effect of over 45% in size. A digest of the protocol: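 Tox21 library compounds, delivered from DMSO stocks, were tested on p53RE-bla cells together with 0.5 mg/mL human liver microsomes and 0.5 mg/mL NADPH (final) over 16 h at 37 C; CellTiter-Glo luminescence served as the cytotoxicity measure.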

The nature of assay [9]: p53 small molecule agonists, cell-based qHTS assay with rat liver microsomes: qHTS cell viability counter screen (AID 1963580). Further: nearly all actives have a fitted effect of over 45% in size. The procedure, abridged: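 Counter screen for cytotoxicity under metabolic activation: rat liver microsomes and NADPH, 0.5 mg/mL final each, added with compounds to p53RE-bla HCT-116 cells; 16 h at 37 C, then ATP luminescence read.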
A short description of assay [10]: p53 small molecule agonists, cell-based qHTS assay: qHTS cell viability counter screen (AID 1963581). Further: nearly all actives have a fitted effect of over 45% in size. A digest of the protocol: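 Counter screen read by CellTiter-Glo luminescence (ATP content, 30 min at room temperature), run in the same wells as the beta-lactamase reporter read. HCT-116 p53RE-bla cells saw compounds for 16 h at 37 C.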
The nature of assay [11]: p53 small molecule agonists, cell-based qHTS assay (AID 1963582; active means well fitted activation curve with a large enough effect in the signal ratio in the repeat runs, not every such curve was filed as active; the % refers to the signal ratio). A digest of the protocol: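 Read-out is beta-lactamase FRET fluorescence after 2 h at room temperature with LiveBLAzer B/G substrate. p53 response element-bla cells were treated 16 h at 37 C with compounds in DMSO, added 5 h after seeding.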
Assay [12] concerns the target 5-hydroxytryptamine receptor 2A (Homo sapiens) (UniProt P28223). As to the kind of experiment: 5-hydroxytryptamine receptor 2A (HTR2A) small molecule agonists, cell-based qHTS assay (AID 1963587). Further: nearly all actives have a fitted effect of over 30% in size. The procedure, abridged: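 HTR2A-CHO cells, plated 18 h at 37 C/5% CO2, dye-loaded 1 h at 37 C; compounds in DMSO added by pin tool (agonist mode). Intracellular calcium flux read as kinetic fluorescence on FDSS over 2 min at 1 s intervals.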

The target in assay [13] is Muscarinic acetylcholine receptor M1 (Homo sapiens) (UniProt P11229). The assay can be described thus: Cholinergic receptor muscarinic 1 (CHRM1) small molecule antagonists, cell-based qHTS assay (AID 1963588). Further: nearly all actives have a fitted effect of over 40% in size. Further: potency means the concentration at half of the fitted maximal effect. A digest of the protocol: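 Compounds were tested at 15 concentrations in three independent runs. Dye-loaded CHRM1-CHO cells were exposed 5 min at room temperature before stimulation by acetylcholine added at 50nM. Intracellular calcium was read kinetically on FDSS for 3 min.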

For assay [14] the target is unchanged. As to the kind of experiment: Cholinergic receptor muscarinic 1 (CHRM1) small molecule agonists, cell-based qHTS assay (AID 1963589). Further: nearly all actives have a fitted effect of over 35% in size. The procedure, abridged:
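Agonist-mode calcium-flux screen: compounds at 15 concentrations, three independent runs, were pin-transferred onto dye-loaded human CHRM1-CHO cells. Fluorescence was then recorded kinetically every second over minutes.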

The nature of assay [15]: cAMP Responsive Elements (CRE) small molecule agonists, cell-based qHTS assay (AID 1963590). A digest of the protocol:
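Agonist mode: compound added to CRE-bla HEK 293T cells (2,000/well, 18 h after plating) for 3 h at 37 C/5% CO2. Reporter activity detected via FRET beta-lactamase substrate, 2 h room-temperature loading.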

Assay [16] addresses Beta-2 adrenergic receptor (Homo sapiens) (UniProt P07550). As to the kind of experiment: Adrenergic beta2 receptor (ADRB2) small molecule antagonists, cell-based qHTS assay (AID 1963592). Further: series mostly up to about 92 µM; nearly all actives have a fitted effect of over 50% in size. A digest of the protocol:
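Assay format: CHO-ADRB2 cells, 18-20hr seeding at 37C/5% CO2, then compound plus 1nM isoproterenol agonist mix for 0.5hr RT. Homogeneous time-resolved fluorescence cAMP detection after 1hr, expressed as 665/615 nm ratio.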

Assay [17] has as its target D(2) dopamine receptor (Homo sapiens) (UniProt P14416). As to the kind of experiment: Dopamine D2 receptor (DRD2) small molecule agonists, cell-based qHTS assay (AID 1963594). Further: nearly all actives have a fitted effect of over 35% in size. The procedure, abridged:
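HEK293 cells stably expressing DRD2 were cultured 24 h at 37 C, then given Ro20-1724 (0.1 mM final) and compounds for 10 min at room temperature. NKH477 (200nM) was then added for 30 min. cAMP was read by HTRF.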

Assay [18] shares this target. As to the kind of experiment: Dopamine D2 receptor (DRD2) small molecule antagonists, cell-based qHTS assay (AID 1963595; active means well fitted inhibition curve with a large enough effect in the signal ratio in the repeat runs, with a control signal flat; the % refers to the signal ratio). The procedure, abridged: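 HEK293 cells stably expressing DRD2 were preincubated with 0.1 mM Ro20-1724, then with compound for 10 min at room temperature. Cells were stimulated with 200 nM NKH477 plus 12 nM quinpirole for 30 min, and cAMP was read by HTRF.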

A short description of assay [19]: cAMP Responsive Elements (CRE) small molecule antagonists, cell-based qHTS assay (AID 1963591; active means well fitted inhibition curve with a large enough effect in the signal ratio in the repeat runs, not every such curve was filed as active; the % refers to the signal ratio). A digest of the protocol: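 Antagonist mode: compounds are added alongside the adenylyl cyclase activator NKH477 (0.25 uM final) to CRE-bla HEK293T cells for 3 h. LiveBLAzer FRET substrate, 2 h at room temperature, reports bla expression.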
Assay [20] deals with Beta-2 adrenergic receptor (Homo sapiens) (UniProt P07550). The assay can be described thus: Adrenergic beta2 receptor (ADRB2) small molecule agonists, cell-based qHTS assay (AID 1963593).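 Further: CHO cells stably overexpressing human ADRB2.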 A digest of the protocol: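 CHO cells stably over-expressing ADRB2 were plated overnight at 37C, then dosed with compounds plus a stimulation mix containing 100uM IBMX and 25uM Ro-20-1724 for 0.5hr at room temperature. cAMP was measured by HTRF competition, 1hr.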

Unmarked numbers belong to inactive results. Records with an inconclusive call do not appear. The source made the active and inactive calls. Unless noted, the call rests on the fitted dose curve.

Chain of Beta-2 adrenergic receptor (Homo sapiens) (P07550 whole entry, looked up): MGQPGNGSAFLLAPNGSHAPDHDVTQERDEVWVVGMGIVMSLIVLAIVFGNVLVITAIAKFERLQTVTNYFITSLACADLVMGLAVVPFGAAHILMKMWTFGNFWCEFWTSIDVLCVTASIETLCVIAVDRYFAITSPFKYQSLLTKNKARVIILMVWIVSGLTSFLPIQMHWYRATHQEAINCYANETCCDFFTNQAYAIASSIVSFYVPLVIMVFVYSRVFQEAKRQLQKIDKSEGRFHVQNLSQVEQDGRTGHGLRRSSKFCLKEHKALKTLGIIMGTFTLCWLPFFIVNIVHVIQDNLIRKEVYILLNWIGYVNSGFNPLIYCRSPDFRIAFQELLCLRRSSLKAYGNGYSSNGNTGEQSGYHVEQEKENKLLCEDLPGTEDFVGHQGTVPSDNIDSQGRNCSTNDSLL
Chain of Muscarinic acetylcholine receptor M1 (Homo sapiens) (P11229 whole entry, looked up): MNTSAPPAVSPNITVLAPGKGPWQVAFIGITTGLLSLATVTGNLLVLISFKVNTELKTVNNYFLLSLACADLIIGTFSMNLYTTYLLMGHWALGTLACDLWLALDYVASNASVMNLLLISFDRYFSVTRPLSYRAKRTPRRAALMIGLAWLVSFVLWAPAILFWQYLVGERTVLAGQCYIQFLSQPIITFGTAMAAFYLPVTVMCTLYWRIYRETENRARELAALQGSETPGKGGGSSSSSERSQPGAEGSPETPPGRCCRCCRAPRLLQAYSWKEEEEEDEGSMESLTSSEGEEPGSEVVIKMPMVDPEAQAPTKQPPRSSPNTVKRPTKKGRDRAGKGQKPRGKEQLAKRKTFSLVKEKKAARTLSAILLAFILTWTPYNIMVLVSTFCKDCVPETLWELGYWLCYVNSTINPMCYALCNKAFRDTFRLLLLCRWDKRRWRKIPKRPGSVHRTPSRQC
Chain of KiSS-1 receptor (Homo sapiens) (Q969F8 whole entry, looked up): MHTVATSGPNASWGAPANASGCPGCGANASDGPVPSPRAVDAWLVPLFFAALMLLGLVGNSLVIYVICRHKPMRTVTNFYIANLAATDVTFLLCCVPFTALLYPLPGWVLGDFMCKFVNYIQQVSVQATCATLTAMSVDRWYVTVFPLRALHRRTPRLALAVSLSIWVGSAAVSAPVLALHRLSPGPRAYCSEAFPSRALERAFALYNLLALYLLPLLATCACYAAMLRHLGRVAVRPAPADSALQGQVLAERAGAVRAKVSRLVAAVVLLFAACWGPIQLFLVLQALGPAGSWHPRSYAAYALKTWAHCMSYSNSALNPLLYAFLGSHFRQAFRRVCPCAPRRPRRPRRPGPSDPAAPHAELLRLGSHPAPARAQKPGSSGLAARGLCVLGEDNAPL
Chain of Gonadotropin-releasing hormone receptor (Homo sapiens) (P30968 whole entry, looked up): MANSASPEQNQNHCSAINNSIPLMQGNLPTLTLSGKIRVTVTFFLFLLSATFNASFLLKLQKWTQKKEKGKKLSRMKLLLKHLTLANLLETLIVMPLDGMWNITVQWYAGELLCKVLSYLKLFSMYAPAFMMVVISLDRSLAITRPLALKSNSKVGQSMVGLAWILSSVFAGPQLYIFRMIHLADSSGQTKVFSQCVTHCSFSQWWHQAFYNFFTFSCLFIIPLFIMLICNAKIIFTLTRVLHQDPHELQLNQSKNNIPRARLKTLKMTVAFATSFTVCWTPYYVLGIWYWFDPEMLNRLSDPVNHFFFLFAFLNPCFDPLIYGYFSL
Chain of 5-hydroxytryptamine receptor 2A (Homo sapiens) (P28223 whole entry, looked up): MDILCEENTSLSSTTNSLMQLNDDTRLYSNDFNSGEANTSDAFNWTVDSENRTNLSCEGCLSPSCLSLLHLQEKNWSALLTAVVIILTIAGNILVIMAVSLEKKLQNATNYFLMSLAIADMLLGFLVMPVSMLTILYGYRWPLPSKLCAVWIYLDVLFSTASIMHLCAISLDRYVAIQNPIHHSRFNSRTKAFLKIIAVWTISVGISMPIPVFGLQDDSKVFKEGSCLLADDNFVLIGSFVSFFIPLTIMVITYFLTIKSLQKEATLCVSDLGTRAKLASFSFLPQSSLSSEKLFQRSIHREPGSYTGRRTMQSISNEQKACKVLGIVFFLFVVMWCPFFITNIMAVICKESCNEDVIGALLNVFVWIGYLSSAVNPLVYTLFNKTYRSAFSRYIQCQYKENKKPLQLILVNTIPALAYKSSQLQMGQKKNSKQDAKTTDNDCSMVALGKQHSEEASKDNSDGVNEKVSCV
Chain of D(2) dopamine receptor (Homo sapiens) (P14416 whole entry, looked up): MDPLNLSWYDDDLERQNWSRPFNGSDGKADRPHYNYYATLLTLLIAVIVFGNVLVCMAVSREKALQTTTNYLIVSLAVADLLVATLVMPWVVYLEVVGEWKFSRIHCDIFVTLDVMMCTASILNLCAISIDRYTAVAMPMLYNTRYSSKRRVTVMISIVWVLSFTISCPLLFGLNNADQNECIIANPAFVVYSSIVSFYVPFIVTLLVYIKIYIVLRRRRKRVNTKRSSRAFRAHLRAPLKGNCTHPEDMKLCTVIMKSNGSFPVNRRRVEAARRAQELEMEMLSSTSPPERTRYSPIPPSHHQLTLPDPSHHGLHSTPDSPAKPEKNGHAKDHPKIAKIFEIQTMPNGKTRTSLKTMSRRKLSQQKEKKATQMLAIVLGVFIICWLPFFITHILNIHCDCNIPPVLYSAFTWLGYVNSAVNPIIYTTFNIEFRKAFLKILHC

`O=C(OCCN1CCOCC1)c1cccnc1Nc1cccc(C(F)(F)F)c1`: the Potency entry in assay [1], in assay [2], in [3], in [6], in [7] and in assay [8] was “inactive” in each case. For the same compound, the Potency entry in assay [9], in assay [10], in assay [11], in assay [12], in assay [13] and in assay [14] was “inactive” each time. In addition, the Potency entry in assay [15], in [16], in assay [17] and in assay [18] was “inactive” in each case. The result in assay [4] and in assay [5] was inactive.
For the compound `COc1cc(NS(=O)(=O)c2ccc(N)cc2)ncn1`, the Potency result in assay [1], in [2], in assay [3], in assay [6], in assay [7] and in [8] was “inactive” throughout. For the same compound, the Potency entry in assay [9], in assay [10], in assay [11], in assay [12], in [13] and in assay [14] was “inactive” in each case. Moreover, the Potency result in assay [19], in [16], in [20] and in assay [18] was “inactive” each time. The result in [4] and in assay [5] was inactive.
Take `Oc1ccc(Cl)c2cccnc12`: the Potency was 0.531 µM (active) in [1] and 0.668 µM (active) in [2]. Further, the Potency result in [3], in [6], in assay [7], in assay [8], in [9] and in assay [10] was “inactive” throughout. In addition, the Potency result in assay [11], in assay [12], in assay [13], in assay [14], in assay [15] and in assay [16] was “inactive” each time. For the same compound, the Potency entry in assay [20], in assay [17] and in assay [18] was “inactive” in each case. For the same compound, the outcome in assay [4] and in assay [5] was inactive.
Regarding `CC(O)c1ccccc1` (stereo unspecified), the Potency result in assay [1], in assay [2], in assay [3], in assay [6], in [7] and in [8] was “inactive” in each case. For the same compound, the Potency result in assay [9], in [10], in assay [11], in assay [12], in assay [13] and in [14] was “inactive” throughout. In addition, the Potency entry in assay [15], in assay [19], in [16] and in assay [18] was “inactive” each time. In addition, the result in assay [4] and in assay [5] was inactive.
Regarding `CCO[Si](CCCCl)(OCC)OCC`, the Potency result in assay [1], in assay [2], in assay [3], in assay [6], in [7] and in [8] was “inactive” in each case. Moreover, the Potency result in assay [9], in assay [10], in assay [11], in assay [12], in assay [13] and in assay [14] was “inactive” in each case. For the same compound, the Potency result in assay [15], in assay [19], in [16], in assay [20], in [17] and in [18] was “inactive” in each case. The result in assay [4] and in [5] was inactive.
Take `C[N+]1(C)CCC(=C(c2ccccc2)c2ccccc2)CC1`: the Potency entry in assay [1], in [2], in [3], in assay [6], in [7] and in assay [8] was “inactive” each time. Besides, the Potency result in [9], in [10], in assay [11], in [12], in [14] and in [15] was “inactive” each time. In addition, the Potency entry in [19], in [16], in [20], in [17] and in [18] was “inactive” in each case. Further, the result in [4] and in assay [5] was inactive. Further, the Potency in assay [13] was 0.013 µM (active).
On to `Cc1ccc2sc3cccc(C)c3c2c1`, for which the Potency result in assay [1], in assay [2], in [3], in [6], in assay [7] and in assay [8] was “inactive” throughout. Besides, the Potency result in [9], in [10], in [11], in [12], in assay [13] and in assay [14] was “inactive” in each case. Further, the Potency result in assay [19], in assay [16], in [17] and in assay [18] was “inactive” in each case. Also, the result in assay [4] and in [5] was inactive.

The values are drawn from PubChem BioAssay (Tox21).
